# Source: PubChem BioAssay (several laboratories)
# Mtb UGM inh: blocks M. tuberculosis UGM enzyme. P9WIQ1. purified UGM, fluorescence polarization probe displacement. inhibition, % at 10 µM. actives 0.06% (n = 320,000). AID 504406; in the data active means inhibition above about 10%, passing the limit was not always enough; inconclusive means no clear call, values can overlap the other calls
# Target sequence (P9WIQ1 whole entry, looked up): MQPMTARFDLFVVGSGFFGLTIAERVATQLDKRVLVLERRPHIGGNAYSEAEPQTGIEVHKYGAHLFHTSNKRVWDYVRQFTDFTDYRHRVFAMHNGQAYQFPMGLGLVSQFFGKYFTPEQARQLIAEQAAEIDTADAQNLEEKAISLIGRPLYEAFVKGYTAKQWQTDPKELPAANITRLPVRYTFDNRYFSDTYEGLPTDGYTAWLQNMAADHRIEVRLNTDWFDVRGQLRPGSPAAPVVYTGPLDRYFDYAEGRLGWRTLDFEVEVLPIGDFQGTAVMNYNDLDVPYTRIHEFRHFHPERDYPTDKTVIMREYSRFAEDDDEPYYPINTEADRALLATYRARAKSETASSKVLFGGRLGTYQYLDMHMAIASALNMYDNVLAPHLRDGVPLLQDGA
# FBA Mtb inh: inhibitors of M. tuberculosis fructose-bisphosphate aldolase; P9WQA3; inhibition, % at 1 µM; purified M. tuberculosis FBA, fluorescence read-out; actives 2.3% (n = 360,000); in the data active means inhibition above about 27%;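 further: 0% = vehicle and 100% = reference inhibitor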
# RecA splice inh: blocks M. tuberculosis RecA intein splicing; cell-free RecA intein splicing, fluorescence; P9WHJ3; inhibition, % (test concentration not listed); AID 2221; actives 0.75% (n = 290,000); in the data active means inhibition above about 30%; inconclusive means no clear call, values can overlap the other calls;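 further: 0% = vehicle wells and 100% = reference inhibitor control wells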
# Mtb bLac sens: beta-lactam sensitization of Mtb H37Rv. M. tuberculosis H37Rv growth with meropenem, percent inhibition. inhibition, % at 25 µM. actives 0.27% (n = 330,000); call rule not given here;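 further: growth measured after seven days incubation then overnight dye step; 0% = bacteria only wells and 100% = bacteria with antibiotic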
# GDH-TPI inh: inhibits GDH-TPI coupling enzymes, artifact for Mtb FBA screen; GDH-TPI coupled enzyme counterscreen, NADH absorbance; inhibition, % at 4.8 µM; actives 1.2% (n = 360,000); AID 588335; in the data active means inhibition above about 30%;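 further: 0% = DMSO wells and 100% = wells lacking the enzyme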
# Rv3671c protease: Rv3671c (M. tuberculosis) protease inhibition | P9WHR9 | inhibition, % at 5.96 µM | actives 0.048% (n = 320,000); in the data active means inhibition above about 38%;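 further: extracellular domain of Rv3671c used as enzyme; 0% = enzyme with DMSO and 100% = no enzyme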
# An asterisk follows results filed as active; i = inactive; ? = inconclusive; nt = no result given; + = active, no number. Compounds with a hit are over-represented: about 4% of the library has one in this group of screens.
SMILES,Mtb UGM inh,FBA Mtb inh,RecA splice inh,Mtb bLac sens,GDH-TPI inh,Rv3671c protease
CCCCC1(C)Nc2ccccc2-c2nc3ccccc3n21 (centres undefined),0,+,-48,12,8,9
COc1ccc(C(=O)NCCCn2ccnc2)cc1[N+](=O)[O-],2,5,1,60,32*,5
Cc1cc(NCCCCO)n2c(nc3ccccc32)c1C#N,0,+,-55,10,10,-1
N#CCCN(C(=O)COC(=O)c1n[nH]c2ccccc12)c1ccccc1,0,8,nt,-5,7,6
COc1cccc(/C=N/NC(=O)Cn2ccnc2C)c1,-1,3,1,0,1,-3
Cc1ccc(C(=O)N/C(=C\c2sccc2C)C(=O)NCCCN2CCOCC2)cc1,-2,6,1,-5,14,-1
Cc1ccc(NC(=O)C2CC(=O)N/C(=N/NC(=O)c3ccc(C)cc3)S2)cc1 (centres undefined),0,-2,0,2,7,1
CCOC(=O)c1cc2c(=O)n3ccccc3nc2n(CCCOC)c1=NC(=O)c1ccncc1,2,+,-96,-2,17,3
COC(=O)c1ccc(C(=O)OC)c(NC(=O)Oc2ccccc2)c1,4,155*,-90,-1,5,-6
CC1(C(=O)Nc2c(F)c(F)c(F)c(F)c2F)CC1(Br)Br (centres undefined),-1,4,-5,-3,10,-4
O=C(NN1C(=O)/C(=C/c2cccs2)SC1=S)c1ccncc1,0,-7,2,-6,34*,4
COc1ccc(/C=N/N(C)c2cc(=O)n(C)c(=O)[nH]2)cc1OC,-3,-2,10,3,46*,3
COc1ccc2[nH]c(C(=O)N3CCc4ccccc4C3)c(C)c2c1,-1,5,-1,7,5,1
Cc1c(/C=C(\CC(=O)O)c2nc3ccccc3s2)cc(C#N)n1C,-2,10,-3,-5,43*,7
CCNc1nc(NCC)nc(N/N=C/c2ccc(O)c(O)c2)n1,3,-3,-5,-1,11,3
Cc1[nH][nH]c(=O)c1C(c1c(C)[nH][nH]c1=O)c1cn(C)c2ccccc12,nt,-21,nt,nt,5,nt
CC(=O)Nc1ccc(NC(=O)Oc2ccccc2)cc1,0,1,3,4,4,7
CCn1cc(/C=C(\NC(=O)c2cc(OC)c(OC)c(OC)c2)C(=O)NCCN2CCOCC2)c2ccccc21,2,-4,2,-2,30,3
COCCNc1nc(Nc2ccc(C#N)cc2)c2sccc2n1,nt,3,nt,nt,27,nt
O=C(CN1C(=O)S/C(=C\c2cccs2)C1=O)Nc1ccc(O)c(C(=O)O)c1,5,0,1,-1,38*,-2
c1cc(-c2ccc(N3CCOCC3)cc2)n2ccnc2c1,nt,+,nt,nt,17,nt
Cc1ccc(-c2nc3ccc(C)cn3c2Cc2ccccc2C(F)(F)F)cc1,nt,5,nt,nt,nt,nt
O=C(NCCc1ccccc1)c1ccc(=O)oc1,0,1,-1,-2,75*,-6
CCOCCCn1c(=N)c(C(=O)NCCN2CCOCC2)cc2c(=O)n3cccc(C)c3nc21,0,185*,nt,-2,-1,3
COc1ccccc1-c1nc(C#N)c(N2CCCCCC2)o1,-1,+,7,3,15,-6
SMILES,Mtb UGM inh,FBA Mtb inh,RecA splice inh,Mtb bLac sens,GDH-TPI inh,Rv3671c protease
COc1cc(/C=N/NC(=O)c2cnccn2)ccc1O,-4,-4,-3,3,34*,2
CCOc1cc(C(=S)N2CCOCC2)ccc1OC(=O)/C=C/c1ccc(OC)c(OC)c1,-2,1,1,nt,37*,-6
O=C(N/N=C/c1cn(Cc2ccccc2)c2ccccc12)c1cc(O)cc(O)c1,-3,4,5,4,22,nt
COc1ccccc1NC(=O)c1ccc(NS(=O)(=O)c2ccc(F)c(Cl)c2)cc1,2,-2,-2,5,12,-11
CCOc1cc(/C=N/Nc2nnc(C)n2N)ccc1O,1,-11,-6,0,8,-91
COC(=O)C(C)SC1=N/C(=C/c2ccc(-n3cncn3)cc2)C(=O)N1 (centres undefined),-1,0,1,4,43*,5
O=C(Cn1c(=O)oc2cc(S(=O)(=O)NCc3ccccc3)ccc21)NCc1ccco1,1,1,-2,-1,-5,5
COc1ccc2cc(/C(C)=N/NC(=O)C3CC3)ccc2c1,-4,+,0,-7,2,-4
Cc1cc(-c2nc3ccccc3s2)ccc1N,nt,+,nt,nt,37*,nt
CCCCn1c(NC(=O)CC)c(C#N)c2nc3ccccc3nc21,-1,6,1,8,4,0
O=C(N/N=C/c1ccncc1)c1cnccn1,-1,6,1,7,4,-1
COc1cc(Cn2c3ccc(NC(=O)CCc4ccccc4)cc3c(=O)n2C)ccc1F,nt,157*,nt,nt,13,nt
COc1cc(C(=O)C(=O)c2ccc(O)c(OC)c2)ccc1O,-2,-2,5,-6,35*,7
O=C(O)c1ccc(C=NN2CCCCCC2)cc1,nt,4,nt,nt,36*,nt
COC(CNC(=O)Cc1c(C)nc2c(-c3ccccc3)c(C)nn2c1C)OC,-6,-12,-1,-2,-2,-6
CC(C(=O)N=Nc1c(O)[nH]c2ccccc12)n1cnc2ccccc2c1=O (centres undefined),-1,-1,-3,8,10,2
COc1ccc(C(=O)N/C(=C\c2cn(C)c3ccccc23)C(=O)N2CCOCC2)cc1,1,2,-2,-11,32*,-10
Nc1ccc(N(CCO)CCO)cc1,3,-2,63*,8,3,-73
Clc1cccc(-c2cccc3nccn23)c1,nt,+,nt,nt,16,nt
O=C1C=C(NCCc2ccccc2)C2(CCCCC2)O1,-1,1,-1,-1,5,12
CN(C)C(=S)NCc1ccccc1,0,5,2,4,1,2
O=S(=O)(Nc1nc2c(s1)CCCC2)c1ccc(F)cc1,2,1,1,-1,-7,-4
Cc1ccc2nc3c(cc(C(=O)NCC4CCCO4)c(=N)n3CCCOC(C)C)c(=O)n2c1 (centres undefined),nt,+,i,7,-8,-14
CCc1cc(C(=O)O)c(NC(=O)/C=C/c2ccc(OC)cc2)s1,2,-1,2,nt,74*,7
CN(C)N=Nc1ccc(S(=O)(=O)/N=C(\O)c2ccccc2)cc1,-2,1,-1,-1,39*,4
